Only some compounds are listed: those with a hit (about 12% of all), similar ones and a draw of the others.
NS1 function inh: blocks influenza NS1 protein function | Potency, µM (highest dose often 46.1 µM) | 270,000 tested, 0.4% active | AID 2326; note: actives are rising curves; nearly all actives have a fitted effect of over 50% in size
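A cell-based growth assay was used: compounds that relieve NS1-induced slow growth of budding yeast raise OD600. Assay medium was yeast nitrogen base with ammonium sulphate and -URA supplement, pH 6.0, with 2% galactose.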
Shiga toxin inh: Shiga toxin inhibition; Vero cells, Shiga toxin protein synthesis inhibition reporter; 290,000 tested, 9.2% active; AID 2315; inhibition, % at 38.7 µM; in the data active = inhibition mostly above about 28%, no sharp cut-off; inactive = mostly below about 43%
SARS PLP yeast: inhibitors of SARS-CoV papain-like protease in yeast. S. cerevisiae expressing SARS-CoV PLpro, growth rescue. Potency, µM (series often up to 32.9 µM), most hits filed as activators. 330,000 tested, 0.19% active; note: nearly all actives have a fitted effect of over 55% in size
Cycloheximide cs: counter-screen for Shiga toxin inhibitors: cycloheximide protein synthesis inhibition. cell reporter, cycloheximide protein synthesis inhibition counterscreen. max response, %. 300,000 tested, 12% active. AID 2314; in the data active = max response mostly above about 13%, no sharp cut-off; inactive = mostly below about 14%; note: read at 38.3 µM for the half of the compounds with a filed dose
Each line names hits and unclear results; the compound was inactive in the other large screens. Unless noted, calls come from the whole dose curve.

CC1(C)CC(=O)C(C(C2=C(O)CC(C)(C)CC2=O)c2ccc(Br)s2)C(=O)C1 (centres undefined)	none
O=C(c1ccccc1-n1cccn1)N1CCc2c([nH]c3ccccc23)C1c1ccccn1 (centres undefined)	Cycloheximide cs 11.4
COc1cccc(CNc2nc3nc(C)c(Cl)c(C)n3n2)c1	Shiga toxin inh 48, Cycloheximide cs 35
Cc1cc(C(=O)OCC(=O)NCc2ccccc2Cl)c(C)o1	none (no result: NS1 function inh)
Cc1ccccc1NC(=O)N1CCCC(c2nc(-c3ccc(C(C)C)cc3)no2)C1 (centres undefined)	NS1 function inh inconclusive, Cycloheximide cs 26.0
CCOC(=O)c1cc(C#N)c(SCC(=O)Nc2ccc(C(C)=O)cc2)[nH]c1=O	Shiga toxin inh 47, Cycloheximide cs 17
Cc1ccc2nc(SCC(=O)Nc3cc([N+](=O)[O-])ccc3F)[nH]c2c1	none
COCCOc1cc(N)c(Cl)cc1Cl	none (no result: NS1 function inh)
O=C1CC(/C=C/c2ccncc2)=Nc2ccccc2N1	Cycloheximide cs 30.5
COc1ccc(NC(=O)c2csc(Cc3ccc(Cl)cc3)n2)cc1	none
CC(C)NC(=S)Nc1ccc(Oc2ccccc2)cc1	Shiga toxin inh 29
COc1ccccc1C(=O)N/N=C(\C)c1ccc(NC(=O)Cc2ccccc2)cc1	none
Cc1cc(NC(=O)Nc2cccs2)no1	Cycloheximide cs 16
CCOc1ccc(NC(=S)Nc2ccc(OCc3ccccc3)cc2)cc1	NS1 function inh inconclusive, Cycloheximide cs 11
CCCn1c(C)cc(C(=O)Cn2nnc3ccccc3c2=O)c1C	Shiga toxin inh 82.3, Cycloheximide cs 34.7 (no result: NS1 function inh)
O=C(NNC(=O)c1ccc(SCC2CCCO2)c([N+](=O)[O-])c1)c1ccc(F)cc1 (centres undefined)	none
CC(=O)c1ccc(NC(=O)/C=C/c2ccc(C)cc2)cc1	none
C=CCNC(=O)COCc1cc(-c2ccc3c(c2)OCO3)on1	Shiga toxin inh 39.4, Cycloheximide cs 27.3
Cc1ccc(C)c(S(=O)(=O)Nc2nc(C)c(C(=O)Nc3ccccc3)s2)c1	none
COc1ccc(OCCCC(=O)Nc2cc([N+](=O)[O-])ccc2C)cc1	none
CCN1CCN(CCCNC(=O)c2ccc(NC(=O)C3=CSCCO3)cc2)CC1	none
O=C(CSc1nnnn1-c1ccccc1Cl)Nc1ccc2c(c1)OCCO2	Shiga toxin inh 84, Cycloheximide cs 46
CC(=O)Nc1ccc(C(=O)NCCc2ccccc2)cc1	Shiga toxin inh 62, Cycloheximide cs 60
CC(/C=N/NC(=O)C(O)c1ccccc1)=C\c1ccccc1 (centres undefined)	Shiga toxin inh 45, Cycloheximide cs 14
COc1cc(C(CC(=O)N2CCOCC2)c2c(OC)cc(OC)c3c(-c4ccccc4)cc(=O)oc23)cc(OC)c1OC (centres undefined)	none (no result: NS1 function inh, SARS PLP yeast)
O=C(NCc1ccc2c(c1)OCO2)C1CCCN1S(=O)(=O)c1ccc(F)cc1 (centres undefined)	none
Cc1c(N(C(=O)Cc2cccs2)C2(C(=O)NC3CCCC3)CCCCC2)c(=O)n(-c2ccccc2)n1C	none (no result: NS1 function inh)
Cc1ccc2nc(-c3ccccc3)cc(C(=O)N3CCN(S(=O)(=O)c4c(C)noc4C)CC3)c2c1	none (no result: NS1 function inh, Shiga toxin inh, Cycloheximide cs)
COc1ccc(NC(=S)NC2CCCCCC2)c(OC)c1	Shiga toxin inh 48
O=C(c1cc(-c2ccccc2)on1)N1CCCCCC1	Shiga toxin inh 71, Cycloheximide cs 29
CSCC[C@H](NC(=O)[C@@H]1Cc2ccccc2CN1)C(=O)Nc1ccc2c(c1)OCCO2	Shiga toxin inh 87, Cycloheximide cs 52
O=C(Nc1cccnc1)c1sc(Nc2ccccc2)nc1-c1ccccc1	none
CC(C)CNC(=O)COCc1cc(-c2ccc3c(c2)OCO3)on1	Shiga toxin inh 99.9, Cycloheximide cs 38.1
Cc1cc(-c2csc(NC(=O)c3cc4ccccc4o3)n2)c(C)n1C	Shiga toxin inh 40, Cycloheximide cs 32
COc1ccc(NC(=S)Nc2ccccn2)c(OC)c1	Shiga toxin inh 120, Cycloheximide cs 35
O=C(CSc1nc2ccccc2o1)Nc1nc2ccccc2s1	Shiga toxin inh 48.7, Cycloheximide cs 43.5
CC(=O)Nc1ccccc1O	none
CC(=O)Nc1cccc(CCc2nc3ccccc3[nH]2)c1	Cycloheximide cs 23 (no result: Shiga toxin inh)
NNC(=O)CCc1ccc(S(=O)(=O)N2CCOCC2)cc1	none (no result: NS1 function inh)
Cc1cccc(-c2noc(-c3ccno3)n2)c1	Shiga toxin inh 91, Cycloheximide cs 40
CC1CN(C(=O)c2cc([N+](=O)[O-])cc([N+](=O)[O-])c2)CC(C)O1 (centres undefined)	Shiga toxin inh 103.9, Cycloheximide cs 42.3
Clc1ccc2nc(CSc3nncn3-c3ccccc3)cn2c1	none
Cc1cnc(CN(C)C(=O)c2ccc3oc(Cc4ccccc4)nc3c2)[nH]1	none
Cc1ccc2c(C)c(C(=O)N3CCCC(C(N)=O)C3)oc2c1C (centres undefined)	Shiga toxin inh 72, Cycloheximide cs 27
Cc1cc(C(=O)Nc2ccc3ccccc3c2)c(C)o1	Shiga toxin inh 96, Cycloheximide cs 32
c1ccc(CSc2ccc(-c3cccnc3)nn2)nc1	Shiga toxin inh 50, Cycloheximide cs 21 (no result: NS1 function inh)
O=C(CCc1nc2sc3c(c2c(=O)[nH]1)CCCC3)Nc1cccc(Cl)c1	none (no result: NS1 function inh, Shiga toxin inh, Cycloheximide cs)
O=C(Nc1ccc(F)cc1F)c1ccc2ncsc2c1	Shiga toxin inh 97, Cycloheximide cs 63
CCCCN(C)C(=O)CCCc1c[nH]c2ccccc12	Shiga toxin inh 42, Cycloheximide cs 17
O=C1CSC(c2ccccn2)N1c1ccc(Br)cc1 (centres undefined)	none (no result: NS1 function inh)
COCCNC(=O)c1ccc2c(c1)ncn2-c1ccc(F)c(F)c1	Cycloheximide cs 17

Assay outcomes deposited in PubChem BioAssay by National Center for Advancing Translational Sciences (NCATS).
